Among the data in ChEMBL document CHEMBL4513216, “Probing the Open Global Health Chemical Diversity Library for Multistage-Active Starting Points for Next-Generation Antimalarials” (ACS Infect Dis, 2020) are INHIBITION values, retold here.

Hit rate of the full screen: of about 68,000 compounds, about 2,700 (4%) showed an effect of 50% or more. Many of the other results were omitted from the sample, so strong results are more common in it than they were.

This experiment relates to Plasmodium berghei. The experiment is described as follows: Screen against P. berghei liver stage (PbLuc), transformed with Luciferase, at 2uM. It counts as functional, HepG2. The settings on record: tested at 2 uM.
In the case of `COc1ccccc1CN(Cc1cccnc1)Cc1nccs1`, the INHIBITION is 32.97%.
With `O=C(Cc1c[nH]c2ccccc12)N1CCC(Nc2ccccc2)CC1` the figure was -0.6%; with `CCn1cnnc1CNC(=O)N(C)Cc1ccc2c(c1)OCO2`, -19.35%.
Turning to `CCn1c(C)nnc1CN(C)C1CCN(Cc2sc(C)nc2C)C1` (configuration not stated), the INHIBITION worked out at 65.3%.
With `Cc1nc(C)n(CC2CCCCN2Cc2cn3ccccc3n2)n1` (configuration not stated) the figure was -0.05%; with `OC1(CNC2CCN(Cc3ccncc3)CC2)CCc2ccccc21` (configuration not stated), -49.57%.
On to `OCC1(NCc2cccc(-n3cccn3)c2)CCOCC1`, for which the INHIBITION came to -2.38%.
Turning to `Cc1ccoc1C(=O)N1CCn2cc(CN3CCCC3)nc2C1`, the INHIBITION is 37.2%.
With `O=C1CC2(CCN(S(=O)(=O)C3CC3)C2)CN1c1cncnc1` (configuration not stated) the figure was 34.34%; with `C=C(C)COc1ccccc1C(=O)NCCCc1nnn[nH]1`, -24.7%.
To `CCC[C@H]1CN(S(=O)(=O)c2ccc(-c3c(C)noc3C)s2)C[C@@H]1N` belongs 29.53%.
As to `N#CCCn1nc(C(F)(F)F)c2c1CCCC2`, the INHIBITION came to 17.01%.
Turning to `CCC(=O)N1CCN(C(=O)CCn2cccn2)CC1`, the INHIBITION is given as -27.69%.
With `O=C(O)c1c(NC2CCC2)ncc2c1CCN(C1CCOC1)C2` (configuration not stated), the INHIBITION is 45.12%.
With `O=C1CCCN1Cc1ncn2c1CN(C(=O)c1cccc(F)c1)CCC2` the figure was 21.33%; with `Cc1cccc(CS(=O)(=O)c2nnc(N3CCOCC3)s2)c1`, 22.34%; with `CCN(CC)c1ccc(C(=O)N2C[C@H]3CC[C@@H](C2)N(CCOC)C3)cc1`, -34.04%.
To `COc1ccc2cc(C(=O)N3CCCC3Cn3cc(C)cn3)[nH]c2c1` (configuration not stated) belongs 53.98%; to `COc1cccn(Cc2nnc(-c3cccnc3)o2)c1=O`, -16.19%; to `CC1CCCN(CCCNC(=O)Cc2csc(-c3ccoc3)n2)C1` (configuration not stated), 50.61%.
To `O=C(c1cccnc1-c1ccoc1)N1C[C@@H]2CC[C@H]1C2` belongs -15.77%.
Turning to `CCn1nccc1CN(C)C(=O)Cn1nc(C)cc1C`, the INHIBITION amounted to -47.19%.
To `Cc1cnc(C)c(N2CC[C@H](N3CCOCC3)[C@H](CCCO)C2)n1` belongs 37.87%.
For the compound `CN(Cc1ccc2c(c1)OCO2)C(=O)C1CC(c2cccc(F)c2)=NO1` (configuration not stated), the INHIBITION was 53.68%.
To `CNC1CCN(C2CCN(c3ccc(-c4ccco4)cc3)CC2)CC1` belongs 7.67%; to `CC(OCC(F)(F)F)C(=O)NCCN(C)C` (configuration not stated), -6.73%; to `CC(C)(C)c1ccc2c(c1)CCN2C(=O)c1ccc(=O)[nH]n1`, -6.69%.
With `COCCNC(=O)NCCCOC1CCCc2ccccc21` (configuration not stated), the INHIBITION is recorded as 58.9%.
With `Cn1c(C(=O)N2CC[C@@]3(O)CCCC[C@H]3C2)cc2ccccc21` the figure was 5.04%; with `CC(NC(=O)Cn1cccn1)c1ccc2c(c1)OCCO2` (configuration not stated), 21.39%; with `CC(C)n1nnnc1-c1ccc(NC(=O)CC(F)(F)F)cc1F`, -16.15%.
With `CC(C(=O)NCc1ccnc(N2CCOCC2)c1)n1cccn1` (configuration not stated) the figure was -7.02%; with `CN(C)c1ccc(CNC(=O)NCCc2ccccn2)cn1`, 11.2%.
On to `Cc1csc(N2CCC(NCC3(O)CCc4ccccc43)CC2)n1` (configuration not stated), for which the INHIBITION was found to be 72.05%.
As to `Cc1cnn(CC2CN(Cc3nnc(C(C)C)o3)CCO2)c1` (configuration not stated), the INHIBITION is recorded as -11.91%.
To `COCc1cnc2n1CCN(C(=O)c1ccc3ccccc3n1)C2C` (configuration not stated) belongs 53.08%; to `CCCc1nc(C)c(C(=O)NS(=O)(=O)c2cccnc2)s1`, -25.2%; to `CN1CCN(C(=O)c2cn(Cc3ccccc3)c3ncccc23)CC1`, 46.61%.
With `CS(=O)(=O)NCC(Cc1cccc(F)c1)N1CCNC1=O` (configuration not stated) the figure was 22.27%.
With `CNC(=O)N1C[C@@H]2C[C@H](C(=O)Nc3ccccc3)[C@H](C1)O2` the figure was 6.57%; with `CN(C)C(=O)N1CCN(C)c2ncccc2C1`, 47.25%.
As to `COCC(=O)N1CCN(C(C)C(=O)NC(C)C)CC1` (configuration not stated), the INHIBITION is on record as 61.91%.
With `O=C(Cn1cc(C(=O)O)ccc1=O)Nc1cc(F)ccc1F`, the INHIBITION is recorded as 63.46%.
With `Cc1cnn(CC2CCCN2C(=O)c2cc3ccccc3[nH]2)c1` (configuration not stated) the figure was -20.11%; with `Cc1cnn(C2CN(CCOc3ccccc3C#N)C2)c1`, -21.72%; with `Cc1ccc(N2CC3(COCCN(Cc4ccncc4)C3)OCC2=O)s1` (configuration not stated), -37.34%.
With `CN(C)CCOC1CC2(CCN(c3cnccn3)CC2)c2ccccc21` (configuration not stated) the figure was 20.21%.
`CC(=O)N(Cc1noc(C)n1)C1CCN(Cc2ccccc2C#N)C1` (configuration not stated): the INHIBITION stood at -21.31%.
On to `COCCN1C(=O)C[C@H]2[C@H]1CCN2Cc1ccccc1`, for which the INHIBITION is -34.48%.
With `Cc1nonc1CN(C)c1nc(-c2ccco2)nc2c1CCN(C)CC2` the figure was 38.91%.
`Cc1noc(C)c1C(=O)N1CC[C@H]2C[C@@H](c3nccs3)O[C@@H]2C1`: the INHIBITION is reported as -17.88%.
To `O=C(CN1C(=O)CCC1=O)N1CCOCC1` belongs 9.1%.
